# A selection: hits, their analogues and other compounds. The true share with any hit is near 2.8%.
# m-calpain inh: calpain II (pig) inhibition; AID 1236; purified calpain II, fluorogenic peptide substrate, 30 min; inhibition, % at 16 µM; hit rate 0.37% among 220,000;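 active = inhibition above about 50%, limit read from the data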
# Bim-Mcl-1: inhibitors of Bim-Mcl-1 interaction, human; AID 1009; hit rate 0.1% among 190,000; Bead-based flow cytometry, Bim peptide-Mcl-1 binding; inhibition, % at 10 µM; in the data active = inhibition above about 40%
# Target sequence (Q07820 whole entry, looked up): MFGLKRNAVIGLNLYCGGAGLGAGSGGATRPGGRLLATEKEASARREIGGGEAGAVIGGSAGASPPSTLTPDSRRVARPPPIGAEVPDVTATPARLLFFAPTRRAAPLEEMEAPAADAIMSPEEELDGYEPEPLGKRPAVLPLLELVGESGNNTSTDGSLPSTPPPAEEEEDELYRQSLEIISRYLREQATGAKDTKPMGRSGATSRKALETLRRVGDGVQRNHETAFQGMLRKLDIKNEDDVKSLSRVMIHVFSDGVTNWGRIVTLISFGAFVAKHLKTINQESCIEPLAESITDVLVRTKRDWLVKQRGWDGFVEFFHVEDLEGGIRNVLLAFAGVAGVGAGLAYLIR
# TNF necrop inh: TNF-alpha cell death inhibition in Jurkat FADD-/- cells; Jurkat FADD-/- TNF necroptosis rescue, ATP luminescence, 24 h; 0 = TNF only, 100 = no-TNF cells; activation (protection from cell death), % at 10 µM; hit rate 0.068% among 220,000; AID 463075;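 active = activation, meaning protection from cell death, of at least 50% relative to plate controls; inactive = activation below 50%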;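 note: necroptosis triggered by 40 ng/mL TNF-alpha added together with compound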
# Mcl1 Noxa PPI: disrupts binding of human Mcl-1 to Noxa peptide; Q07820; TR-FRET Mcl-1/Noxa peptide binding, 2 h; inhibition, % at 21.7 µM; hit rate 1.5% among 220,000;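 active = compounds that cut the protein-peptide binding signal by more than 50% relative to plate controls in a single-dose test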;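 note: His-tagged Mcl-1 with rhodamine Noxa BH3 peptide and terbium anti-His antibody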
# Mcl1-Bid inh: disrupts binding of human Mcl-1 to Bid peptide. hit rate 0.97% among 220,000. inhibition, % at 21.7 µM. TR-FRET Mcl-1/Bid-Dy647 peptide binding, 1536-well. Q07820;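 active = compounds that cut the binding signal by more than half at the single screening dose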;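 note: His-tagged Mcl-1 with europium anti-His antibody binding Bid BH3 peptide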
# zVAD death inh: blocks zVAD induced death of L929 cells. hit rate 0.38% among 220,000. viability rescue, % at 10 µM. AID 1377. L929 zVAD necroptosis rescue, ATP luminescence, 24 h; with zVAD 60 µM;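 active = activation, scaled between plate controls, above about 75%, limit read from the data; inactive = activation under that limit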
# Hits are given with their value; n = inactive; x = no result given.
SMILES,m-calpain inh,Bim-Mcl-1,TNF necrop inh,Mcl1 Noxa PPI,Mcl1-Bid inh,zVAD death inh
CCOC(=O)Cc1csc(NC(=O)Cc2ccc(Cl)cc2)n1,n,x,n,n,55,n
CC(=O)c1c(C(C)=O)c(C)n(C(c2ccccc2)c2ccccc2)c1C,51,n,n,n,n,n
CNC(=S)/N=C/NOCc1ccc(Cl)cc1Cl,n,n,n,n,n,n
CCOC(=O)c1c(C)[nH]c(C(=O)COC(=O)/C=C/c2ccc3c(c2)OCO3)c1C,n,n,n,n,55.8,n
COc1ccc(NC(=O)Nc2nnc(CC(=O)NCc3ccccc3)s2)cc1,n,n,n,n,91,n
COc1cc(/C=C2/C(=N)N3C=CSC3=NC2=O)ccc1OCCCOc1ccccc1C,n,n,n,n,n,n
CCC(C)(C)NC(=O)C(c1ccc(C)cc1)N(CCN1CCOCC1)C(=O)CNC(=O)c1cccs1 (centres undefined),n,n,n,n,n,n
COc1ccc(N2CCN(C(c3cc(OC)ccc3OC)c3nnnn3CC3CCCO3)CC2)cc1 (centres undefined),n,n,n,60,n,n
COC1=C(OC)C(=O)C(CCCCCCCCCCO)=C(C)C1=O,n,n,x,55,n,x
O=C(O)c1ccccc1-c1ccccc1C(=O)NNc1ccc([N+](=O)[O-])cc1,n,x,n,n,n,n
O=c1c(S(=O)(=O)c2ccc(Cl)cc2)cn(Cc2ccccc2F)c2ccc(F)cc12,n,n,n,n,n,n
COc1ccc(OCCNC(=O)c2ccccc2OCC(=O)N2CCCCC2)cc1,n,68.0,n,n,n,n
COc1ccccc1CNC(=O)c1cc2c(=O)[nH]c3ccccc3c2n1C,n,n,n,n,n,n
O=C(NC(Cc1ccccc1)C(=O)O)c1ccc(S(=O)(=O)N2CCCCC2)cc1 (centres undefined),n,n,n,n,99,n
O=C(c1cnn2c(C(F)(F)F)cc(-c3ccco3)nc12)N1CCCCCC1,n,n,n,n,n,n
COc1ccccc1Oc1ccc(Oc2ccccc2OC)cc1,n,n,n,n,n,n
S=c1[nH]nc(-c2ccncc2)n1/N=C/C=C/c1ccccc1,n,x,n,n,n,n
CCC1CCCCN1C(=S)Nc1ccc(OC(F)F)cc1 (centres undefined),n,n,n,n,n,n
COc1cccc(Nc2nc(-c3sc(NC(=O)c4ccco4)nc3C)cs2)c1,n,56,n,n,n,n
Cc1cccc2c(N=Nc3ccc(S(=O)(=O)Nc4cccc(Cl)c4)cc3[N+](=O)[O-])c(O)[nH]c12,n,n,n,n,n,n
Cc1ccc(-c2nn(-c3ccccc3)cc2/C=C2\SC(=S)N(CC(=O)O)C2=O)cc1,n,x,n,88,n,n
CCn1c(SCC(=O)O)nnc1-c1ccccc1OC,n,n,n,n,n,n
N/C(=N\NC(=O)c1ccccc1)c1cc2ccccc2oc1=O,59.5,n,n,n,n,n
Cc1ccc(S(=O)(=O)N(CC(=O)N/N=C/c2cccc(Cl)c2)c2cccc3cccnc23)cc1,n,n,n,n,86.2,n
COc1ccc(C)cc1-n1nnnc1SCC(=O)NC(=O)NCc1ccco1,n,n,n,62.3,n,n
SMILES,m-calpain inh,Bim-Mcl-1,TNF necrop inh,Mcl1 Noxa PPI,Mcl1-Bid inh,zVAD death inh
CCOc1cc(/C=C/C(=O)OCC(=O)NC2CCS(=O)(=O)C2)ccc1OCc1ccccc1 (centres undefined),n,n,n,n,n,n
CC(C)n1c(=S)[nH]c2c1c(=O)[nH]c(=O)n2C,n,n,n,54,n,n
COc1cc(/C=C2\SC(=S)N(Nc3ccccc3)C2=O)ccc1O,n,n,n,n,n,n
CCN(CC)C(=O)Cn1cc(C(=O)C(=O)N2CC=C(c3ccccc3)CC2)c2ccccc21,n,n,n,n,n,n
COc1cc(-c2cc(=O)c3c(O)c(OC)c(OC)c(O)c3o2)ccc1O,n,n,n,n,n,n
CC(=O)Oc1cc2c3c(c1)/C(=C1/SC(=S)NC1=O)C(=O)N3C(C)(C)C=C2C,n,x,n,51.0,n,n
CN(C)S(=O)(=O)c1cccc(C(=O)OCC(=O)c2ccc3c(c2)NC(=O)CO3)c1,n,89,n,n,n,n
O=C(CSc1nnc(-c2ccncc2)o1)NCc1ccccc1Cl,n,n,n,n,101,x
C=C(C)CSc1nnc2n(Cc3ccccc3)c(=O)c3c4c(sc3n12)CCC4,n,n,51,n,n,n
CCCCCCCCCC(=O)N1c2ccccc2NC(=O)C1CC(=O)Nc1ccc(C(=O)O)cc1 (centres undefined),53.2,x,n,n,n,n
Cc1ccc(C(=O)COC(=O)CNC(=O)c2ccc(N3C(=O)c4ccccc4C3=O)cc2)cc1C,n,n,n,83,n,n
O=C(Cn1c2ccccc2c(=O)c2ccccc21)N/N=C/c1cc([N+](=O)[O-])ccc1N1CCCCC1,n,n,n,n,67.0,n
CC(=O)c1cnc2cc(-c3ccc(C)cc3)nn2c1C,n,n,n,n,n,n
O=C(Nc1cnn(Cc2ccc(F)cc2)c1)c1cnccn1,n,n,n,n,n,n
O=C(NC1CCCCC1)C(c1ccc(F)cc1)N(Cc1ccco1)C(=O)CN1C(=O)c2ccccc2S1(=O)=O (centres undefined),n,n,n,n,n,n
Cc1ccccc1NC(=O)c1cc(C(=O)c2cc(Cl)ccc2O)cn(-c2ccccc2C)c1=O,n,n,n,n,n,n
CC(=O)Nc1cccc(C(=O)/C=C/c2ccc(F)cc2)c1,n,n,n,n,n,n
CCOc1ccccc1Nc1nnc(SC(C)C(=O)Nc2nc(-c3ccccc3)cs2)s1 (centres undefined),n,n,n,n,n,n
CSc1ccc(/C=N/NC(=O)c2cccc(O)c2)cc1,n,n,n,n,n,n
CCOC(=O)/C=C/C(=O)Nc1cccc([N+](=O)[O-])c1,n,n,n,66.5,n,n
COc1ccc(O)c(C(=O)/C=C/c2cc3ccccc3o2)c1,n,x,n,n,67.5,n
COc1cccc2c(=O)c3cccc(N)c3[nH]c12,n,n,n,74,n,n
COC(=O)N/N=C\c1cccc(OC(=O)c2cccs2)c1,n,n,n,n,n,n
CCCCCCCCCCCCCCCC(=O)OC[C@H](COP(=O)([O-])OCC[N+](C)(C)C)OC(=O)CCCCCCCCCCCCCCC,n,n,n,n,n,n
O=C(O)c1ccc(N/N=C/c2ccc(-c3cc(Cl)ccc3Cl)o2)cc1,n,x,n,111,62,n
O=[N+]([O-])c1cc(/C=N\Nc2nccs2)ccc1O,n,n,n,100.5,60.5,n
COc1ccc(COC(=O)NNC(=O)c2ccccc2Cl)cc1,n,47,n,n,n,n
O=C(O)CCn1cc(/C=C2\SC(=S)NC2=O)c(-c2ccccc2)n1,n,n,n,n,n,n
Cc1ccc(-n2[nH]c(=O)c(-c3ccccn3)c2C)cc1,n,n,n,n,n,n
